Measured values taken from PubChem BioAssay (NCATS).
Records with an inconclusive call do not appear. Values without a mark were called inactive. Calls of active or inactive are those of the source. The call rests on the fitted dose curve; in most records, active means well fitted curve in the direction sought with a large enough effect; inconclusive means small, poorly fitted or top-dose-only effect, or another doubt; inactive means no such curve, though single readings can be large or run the other way. *1 amine or outer side, *2 acyl side, *3 side chain or, on linkers, in order; H or OH if unused. Where a SMILES comes first, the peptide text is derived from it. Bridges are numbered along the chain shown (N, C = ends). Roman numbers before positions name the chains, in order. [ ]: non-standard residue; d: D form. ξ: configuration not given here. Actinocin(9to1) = Cc1c2oc3c(C)ccc(C(=O)[*:1])c3nc-2c(C(=O)[*:2])c(N)c1=O; ξNMeV = CNC(C(=O)O)C(C)C; ξV = CC(C)C(N)C(=O)O; Sar = CNCC(=O)O

Test: Cytotoxicity counterscreen for NFkB agonists and antagonists (AID 624476);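 further: cells exposed to compound for 48 hours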
Conditions: NFkB reporter cell line viability counterscreen; series mostly up to 46.1 µM; activity change, negative = cytotoxicity: at the top concentration
On the % scale 0 is the no-effect control and ±100 the full control effect; potency means the concentration at half of the fitted maximal effect.

Compound | Potency | activity change, negative = cytotoxicity
CCOc1cc2ncc(C#N)c(Nc3ccc(OCc4ccccn4)c(Cl)c3)c2cc1NC(=O)/C=C/CN(C)C | 37200 nM (active) | 
NC(=O)Nc1cc(-c2ccc(CN3CCOCC3)c(F)c2)sc1C(=O)N[C@H]1CCCNC1 | 590 nM (active) | 
Cc1nnc(C(C)C)n1C1CC2CCC(C1)N2CC[C@H](NC(=O)C1CCC(F)(F)CC1)c1ccccc1 (stereo partly specified) |  | 0.091%
CN(NC(=O)CC(=O)NN(C)C(=S)c1ccccc1)C(=S)c1ccccc1 |  | 1.35%
C[C@@H]1CCN(C(=O)CC#N)C[C@@H]1N(C)c1ncnc2[nH]ccc12 |  | 0.549%
CCC1(Cc2ccc(N)cc2)CCC(=O)NC1=O (stereo unspecified) |  | -26.7% [at 92.2 µM]
CCC1(O)CC2CN(CCc3c([nH]c4ccccc34)[C@@](C(=O)OC)(c3cc4c(cc3OC)N(C=O)[C@H]3[C@](O)(C(=O)OC)[C@H](OC(C)=O)[C@]5(CC)C=CCN6CC[C@]43[C@@H]65)C2)C1 (stereo partly specified) |  | 15.3%
CC(NC(=O)Cc1cc(F)cc(F)c1)C(=O)NC(C(=O)OC(C)(C)C)c1ccccc1 (stereo unspecified) |  | 1.42%
CCCCCCCCCCCCCCCCCCOP(=O)([O-])OC1CC[N+](C)(C)CC1 |  | 7.69% [at 29.8 µM]
O=C(O)CC/C=C\CC[C@H]1[C@@H](N2CCCCC2)[C@@H](O)C[C@@H]1OCc1ccc(-c2ccccc2)cc1 |  | 1.23%
Cc1c2oc3c(C)ccc(C(=O)N[C@@H]4C(=O)NC(C(C)C)C(=O)N5CCC[C@H]5C(=O)N(C)CC(=O)N(C)C(C(C)C)C(=O)O[C@@H]4C)c3nc-2c(C(=O)N[C@@H]2C(=O)NC(C(C)C)C(=O)N3CCC[C@H]3C(=O)N(C)CC(=O)N(C)C(C(C)C)C(=O)O[C@@H]2C)c(N)c1=O (stereo partly specified) (I: T[ξV]P[Sar][ξNMeV] / II: T[ξV]P[Sar][ξNMeV]; ester I:1-I:C, II:1-II:C; linker I:N-II:N via Actinocin(9to1)) | 1.3 nM (active) | 
